This note sets out measurements from PubChem BioAssay.

Calls of active or inactive are those of the source.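 How the source made its calls: active means mean duplicate potentiation above the buffer control mean plus 5 SD of buffer wells; inactive means the rest.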

In the assay the target is Potassium voltage-gated channel subfamily KQT member 2 (Rattus norvegicus) (UniProt O88943). As to the kind of experiment: KCNQ2 thallium flux enhancement – KCNQ2-CHO-K1 cells, selectivity assay for KCNQ1 potentiator project (AID 493009).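 Further: assay conditions were tuned for KCNQ1 rather than KCNQ2 modulators; signal is max minus min fluorescence divided by baseline after thallium stimulus.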 The note with it: FluxOR thallium flux fluorescence, at 10 µM; active compounds read high, scaled: buffer 0, activator control 100.
Potassium voltage-gated channel subfamily KQT member 2 (Rattus norvegicus), sequence (O88943 whole entry, looked up): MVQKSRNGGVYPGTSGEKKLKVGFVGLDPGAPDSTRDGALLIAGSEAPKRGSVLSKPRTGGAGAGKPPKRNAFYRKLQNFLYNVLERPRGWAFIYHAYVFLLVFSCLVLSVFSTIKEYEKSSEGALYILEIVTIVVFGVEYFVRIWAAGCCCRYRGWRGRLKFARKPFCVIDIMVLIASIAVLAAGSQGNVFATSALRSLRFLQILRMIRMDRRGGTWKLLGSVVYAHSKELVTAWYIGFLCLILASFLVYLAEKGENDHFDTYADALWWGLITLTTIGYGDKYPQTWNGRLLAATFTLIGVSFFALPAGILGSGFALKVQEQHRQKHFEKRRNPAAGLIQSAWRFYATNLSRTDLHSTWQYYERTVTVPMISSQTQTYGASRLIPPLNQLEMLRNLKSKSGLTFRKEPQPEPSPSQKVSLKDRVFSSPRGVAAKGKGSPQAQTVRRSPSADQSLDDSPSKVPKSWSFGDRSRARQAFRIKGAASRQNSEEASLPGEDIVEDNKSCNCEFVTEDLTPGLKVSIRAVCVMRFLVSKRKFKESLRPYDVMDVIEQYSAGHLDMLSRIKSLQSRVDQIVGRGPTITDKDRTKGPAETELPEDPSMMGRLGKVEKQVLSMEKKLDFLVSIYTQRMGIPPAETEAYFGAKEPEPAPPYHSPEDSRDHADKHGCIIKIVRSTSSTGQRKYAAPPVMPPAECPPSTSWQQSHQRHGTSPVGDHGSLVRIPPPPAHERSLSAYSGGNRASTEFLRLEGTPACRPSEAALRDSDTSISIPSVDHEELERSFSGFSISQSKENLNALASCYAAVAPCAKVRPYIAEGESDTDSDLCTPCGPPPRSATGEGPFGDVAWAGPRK
As for `CN1C(=O)NC(c2ccc(O)cc2)C(C(=O)c2cccs2)C1(O)C(F)(F)F` (stereo not drawn), the outcome was inactive.
Regarding `O=C(Nc1nnc(-c2ccc3c(c2)CCCC3)o1)c1c(F)cccc1F`, the potentiation is 182% (active).
Consider `O=C(N/N=C/c1ccccn1)c1cc(-c2ccc(Br)cc2)nc2ccccc12`, for which the potentiation is 174% (active).
Consider `CCSc1nnc(NC(=O)C2C3C=CC(C3)C2C(=O)O)s1` (stereo not drawn), for which the outcome was inactive.
The same measure, in the same setting: the entry for `COc1ccc(-c2cc3nc(C)c(CCC(=O)NC(C)CCc4ccco4)c(C)n3n2)c(OC)c1` (stereo not drawn) is “inactive”; for `COC(=O)c1ccccc1NC(=O)Cn1c(=O)n(Cc2ccccc2)c(=O)c2c(C)c(C)sc21` it is “inactive”.
Consider `CC1=NN(C(=O)c2csc(C(C)C)c2)C(O)(C(F)(F)F)C1` (stereo not drawn), for which the potentiation was 178% (active).
With `CC(OC(=O)CC1Sc2ccccc2NC1=O)C(=O)NC1CCCC1` (stereo not drawn), the result was inactive.
Turning to `O=C(c1ccccc1[N+](=O)[O-])N1CCN(c2ccc(N3CCOCC3)nn2)CC1`, the result was inactive.
Regarding `COc1cc(CNCc2ccccn2)ccc1OCc1c(Cl)cccc1Cl`, the result was inactive.
For `CCCn1c(=S)[nH]c2ccc(C(F)(F)F)cc21`, the outcome was inactive.
With `NC(=O)NC(=O)C[n+]1cccc(/C=N/O)c1`, the result was inactive.
For `COc1cc(OC)cc(C(=O)Nc2nnc(SCC(=O)NCc3ccco3)s2)c1`, the potentiation is 158% (active).
As to `N#Cc1cn(CC(=O)NCC2CCCO2)c2ccccc12` (stereo not drawn), the result was inactive.
Turning to `Fc1ccc(-n2nnc(-c3ccccc3)n2)cc1`, the result was inactive.
For `Oc1c(N=NC(=S)Nc2ccccc2F)c2ccccc2n1Cc1ccccc1F`, the potentiation was 169% (active).
As to `O=C(O)c1cnn(-c2ccccc2)c1-c1ccncc1`, the potentiation was 202% (active).
In the case of `Cc1ccc(C(=O)N/C(=C\c2ccc(-c3ccccc3[N+](=O)[O-])o2)C(=O)NCCCN2CCOCC2)cc1`, the outcome was inactive.
